Here are results for 65 molecules from PubChem BioAssay AID651610 (Broad Institute, 2012).

Among all 360,000 compounds or so, about 3,900 (1.1%) were called active. Only a selection was taken, and actives are over-represented in it overall. Values without a mark were called inactive.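 Rule for the calls: active = mean replicate inhibition score of at least 50 and every replicate individually at or above 50; inconclusive = only one of the two criteria met; inactive = mean below 50 and not all replicates reaching 50.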

A short description of this assay: inhibitors of HIV-1 Env-driven cell-cell fusion, primary screen, HeLa-JRFL effector, CEM21 target cells, luciferase (AID 651610).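 Note: 0% = plate neutral controls and 100% = maraviroc near 300 nM.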 The conditions noted are these: stronger effect = higher value; at 16.7 µM unless noted.
On to `C[C@@H]1CCCCO[C@@H](CN(C)Cc2ccc3c(c2)OCO3)[C@@H](C)CN([C@@H](C)CO)C(=O)c2cc(NC(=O)C3CCCCC3)ccc2O1`, for which the inhibition (as a rule, the change of the read-out against control, counted positive when it falls) is -19.5%.
Consider `C[C@@H]1CN([C@@H](C)CO)C(=O)c2cc(NS(=O)(=O)c3cccs3)ccc2O[C@H]1CN(C)CC1CCCCC1`, for which the inhibition was -17.2%.
With `COc1ccc(CCN2C(=O)C(C)=C(C)C2=O)cc1OC` the figure was -2.55% [at 12.3 µM]; with `CSCCC(C(=O)NC(C)(C)C)n1c(-c2ccccc2)nc2ccccc21` (stereo not given), 56.4% [at 12.3 µM] (active); with `Cc1ccc(CC2(C)C(=O)Nc3ccc(OC(F)(F)F)cc32)cc1` (stereo not given), 10.5% [at 12.3 µM].
The value for `CNC[C@@H]1Oc2c(NC(=O)C3CCOCC3)cccc2C(=O)N([C@@H](C)CO)C[C@H]1C` was -14.2%; that for `O=C(C[C@@H]1C=C[C@H](NC(=O)Nc2ccc(C(F)(F)F)cc2)[C@H](CO)O1)NCc1cccc(F)c1` was 9.04%.
`CC(C)CN(CC(C)C)CC(O)CN(c1ccccc1)S(=O)(=O)c1ccccc1[N+](=O)[O-]` (stereo not given): the inhibition is 65.4% [at 12.3 µM] (active).
On to `Cc1cc(C(C)(C)C)oc1C(=O)N(CC(=O)NC1CCCC1)Cc1ccc(Cl)cc1`, for which the inhibition was 73.7% [at 12.3 µM] (active).
The value for `C[C@@H]1CCCCO[C@@H](CN(C)C(=O)C2CCCCC2)[C@H](C)CN([C@H](C)CO)C(=O)c2cc(NC(=O)Cc3ccccc3)ccc2O1` was -36.4%; that for `COc1cccc(S(=O)(=O)Nc2ccc3c(c2)C(=O)N(C)C[C@@H](OC)[C@@H](C)CN[C@@H](C)CO3)c1` was 3.22%; that for `Cn1c(Nc2cccc(Cl)c2)nc2ccccc21` was -29.5% [at 12.3 µM].
For `O=C(NCC[C@H]1CC[C@@H](NC(=O)C2CC2)[C@H](CO)O1)c1ccc(F)cc1`, the inhibition is 13.4%.
The value for `CCCNC(=O)Nc1ccc2c(c1)C(=O)N(C)C[C@H](OC)[C@@H](C)CN(C)[C@@H](C)CO2` was 18.7%.
Turning to `CN1C(=O)c2cc(NC(=O)c3cscn3)ccc2OC[C@H]2O[C@@H](CC(=O)NCC3CC3)CC[C@H]21`, the inhibition is -0.83%.
With `CCOC(=O)C(C)Oc1cccc2c(=O)n(CC(=O)NCCc3ccc(OC)c(OC)c3)ccc12` (stereo not given) the figure was 88.4% [at 12.3 µM] (active); with `COC(=O)CN(C(=S)Nc1ccc(Cl)cc1)C1CC(=O)N(c2ccc(OC)cc2)C1=O` (stereo not given), -3.79% [at 12.3 µM].
With `CNc1nc(Nc2ccc(C)c(Cl)c2)nc(N)c1[N+](=O)[O-]` the figure was 17.7% [at 12.3 µM]; with `C/C=C/c1ccc([C@@H]2[C@@H](CO)N(C(=O)CN(C)C)C23CN(C(=O)C2CCCC2)C3)cc1`, 25.3%; with `C[C@H](CO)N1C[C@H](C)[C@@H](CN(C)C(=O)Nc2ccc3c(c2)OCO3)Oc2ccc(NS(=O)(=O)c3ccc(Cl)cc3)cc2CC1=O`, -30.5%.
The value for `C[C@@H]1CN([C@@H](C)CO)C(=O)Cc2cc(NS(=O)(=O)c3ccc(F)cc3)ccc2O[C@@H]1CN(C)S(=O)(=O)c1cccs1` was 2.26%.
`C[C@H](CO)N1C[C@H](C)[C@@H](CN(C)C(=O)C2CC2)Oc2cc(C#CC(C)(C)O)ccc2S1(=O)=O`: the inhibition was -33.6%.
`COC(=O)[C@]12C[C@H](CC(=O)NCc3ccccc3)C(=O)N(CCC3=CCCCC3)C1=C[C@H](C(C)(C)C)O[C@@H]2C`: the inhibition is 67.5% [at 12.3 µM] (active).
Regarding `COCC(=O)N1C[C@@H](C)[C@H](OC)CN(C)C(=O)c2ccc(NC(=O)c3ccc(F)cc3)cc2OC[C@H]1C`, the inhibition was 19.1%.
With `CC(=O)N1C[C@@H](CO)[C@@H](N(C)C(=O)C(C)(C)C)C[C@H]1c1ccccc1Br`, the inhibition is -6.57% [at 12.3 µM].
`O=C(COC(=O)c1ncc(Cl)c(Cl)c1Cl)NCc1ccccc1`: the inhibition was -4.53% [at 12.3 µM].
As for `Cn1c(=O)c2c(nc(NCc3ccccc3)n2CC(N)=O)n(C)c1=O`, the inhibition is -8.78% [at 12.3 µM].
The value for `O=C(CSc1ncnc2scc(-c3ccccc3)c12)NCc1ccc2c(c1)OCO2` was 22.4% [at 12.3 µM].
The value for `COc1ccccc1S(=O)(=O)N[C@@H]1CC[C@@H](CCNC(=O)C2CCCCC2)O[C@@H]1CO` was -6.59%; that for `CCCNC(=O)N(C)C[C@H]1Oc2ncc(-c3ccc(F)cc3)cc2C(=O)N([C@H](C)CO)C[C@H]1C` was -0.986%.
In the case of `CCCNC(=O)C[C@@H]1CC[C@H]2[C@H](COc3ccc(NC(=O)CCC)cc3C(=O)N2C)O1`, the inhibition was -1.97%.
For the molecule `COC(=O)[C@]12C[C@H](CC(=O)NCCCCc3ccccc3)C(=O)N(Cc3ccc4c(c3)OCO4)C1=C[C@H](C(C)(C)C)O[C@@H]2C`, the inhibition was -19.5% [at 12.3 µM].
The value for `Cn1c(C(=O)N2CCC(C(N)=O)CC2)cc2c(=O)n(C)c3ccccc3c21` was 0.068% [at 12.3 µM].
The value for `CCc1ccc(-c2nc(SCC(=O)NC3CCCC3)n[nH]2)cc1` was 56.7% [at 12.3 µM] (active); that for `O=C(NCc1ccccn1)[C@@H]1[C@@H](CO)[C@@H]2Cn3c(ccc(/C=C/c4ccccc4)c3=O)[C@H]1N2CC1CC1` was -8.79%; that for `CN(C)C(=O)c1cccc(-c2ccc3n(c2=O)C[C@H]2N[C@@H]3[C@@H](C(=O)NC3CCC3)[C@@H]2CO)c1` was 4.81%.
With `CCOC(=O)CNC(=O)N(C)[C@H]1C[C@H]2c3[nH]c4c(-c5ccc6c(c5)OCO6)cccc4c3CCN2C(=O)[C@H]1[C@H](C)O` the figure was -112% [at 12.3 µM]; with `C[C@@H]1Cn2cnc(C(=O)Nc3ccc(CNC(=O)OC(C)(C)C)cc3)c2C(=O)N1`, 58.6% [at 12.3 µM] (active); with `C[C@H](NC(=O)c1nc[nH]c1C(=O)NCC(=O)OC(C)(C)C)C(=O)OCc1ccccc1`, -4.51% [at 12.3 µM].
Take `CCOc1cc(/C=C(/C#N)c2ccc(Cl)cc2)cc(Cl)c1OCC(=O)O`: the inhibition was 58% [at 12.3 µM] (active).
With `C[C@@H]1CN([C@H](C)CO)C(=O)c2cc(C#CC3(O)CCCC3)cnc2O[C@H]1CN(C)C(=O)C1CCC1` the figure was 1.03%; with `Cc1ccc(S(=O)(=O)N[C@@H]2CC[C@@H](CC(=O)O)O[C@@H]2CO)cc1`, 7.43%; with `CCOC(=O)c1c(NC(=O)CSc2cn(CC)c3ccccc23)sc2c1CCC2`, 40.8% [at 12.3 µM].
The value for `CCOC(=O)[C@]12CCCC=C1N(CCC1=CCCCC1)C(=O)[C@H](CC(=O)NCCCOC)C2` was 20% [at 12.3 µM].
With `Fc1ccc(-n2c(Cc3ccccc3)nnc2SCc2nc(-c3ccc(Cl)cc3)no2)cc1` the figure was 79.7% [at 12.3 µM] (active); with `C[C@H](CO)N1C[C@H](C)[C@@H](CN(C)S(=O)(=O)c2ccccc2)Oc2ccc(NC(=O)Nc3ccc(F)cc3)cc2CC1=O`, -10.6%; with `O=C(C[C@H]1C[C@H]2c3cc(NC(=O)Cc4ccncc4)ccc3O[C@H]2[C@@H](CO)O1)NCc1cccc(F)c1`, 3.14%.
Turning to `COC(=O)C1=C(C)N(Cc2ccccc2C(F)(F)F)C(=NCc2ccc(C(F)(F)F)cc2)NC1c1ccc(F)cc1` (stereo not given), the inhibition was 5.73% [at 12.3 µM].
Turning to `CCCCCCOc1ccc(OC(=O)c2cccnc2)cc1`, the inhibition is 58.2% [at 12.3 µM] (active).
In the case of `CC(C)(C)NC(=O)C(CCc1ccccc1)n1c(=O)c(-c2ccccc2)nc2ccccc21` (stereo not given), the inhibition was 20.1% [at 12.3 µM].
With `NC(=S)NN=Cc1ccc(OC(=O)COc2cc(Cl)c(Cl)cc2Cl)cn1`, the inhibition is 74.3% [at 12.3 µM] (active).
The value for `CNC(=O)C[C@@H]1CC[C@H]2[C@@H](COc3ccc(NC(=O)NCc4ccccc4)cc3C(=O)N2C)O1` was -0.208%; that for `C[C@@H]1CN([C@@H](C)CO)C(=O)c2cc(NC(=O)C3CCCCC3)ccc2O[C@@H](C)CCCCO[C@@H]1CN(C)Cc1ccc(C(=O)O)cc1` was 10.8%; that for `CN1CCN(C(=O)C[C@H]2C[C@@H]3c4cc(NC(=O)NC5CCCC5)ccc4O[C@@H]3[C@@H](CO)O2)CC1` was -8.97%.
Consider `CCOC(=O)C1CCN(C(=O)COC(=O)C2CCN(S(=O)(=O)c3ccc4c(c3)OCCO4)CC2)CC1`, for which the inhibition was 29.3% [at 12.3 µM].
The value for `COc1ccc(Nc2nc(NCc3ccco3)nc(N/N=C/c3ccccc3Cl)n2)cc1` was -11.9% [at 12.3 µM]; that for `Cc1nn(Cc2ccc(F)cc2)c(C)c1NC(=O)c1cccnc1Cl` was 0.276% [at 12.3 µM].
Turning to `Cc1cc(C)c2cc(CN(Cc3nnnn3Cc3ccc(F)cc3)C3CCCC3)c(=O)[nH]c2c1`, the inhibition was 84.5% [at 12.3 µM] (active).
For `Cc1ccc(C(=O)NC23CC4CC(CC(C4)C2)C3)c(Cl)c1`, the inhibition is -0.699% [at 12.3 µM].
The value for `CO[C@H]1CN(C)C(=O)c2ccc(NS(=O)(=O)c3ccccc3)cc2OC[C@@H](C)N(Cc2nccs2)C[C@@H]1C` was -11.1%.
`CN1CCN(C(=O)C[C@@H]2C[C@H]3c4cc(NC(=O)NC5CCCC5)ccc4O[C@H]3[C@H](CO)O2)CC1`: the inhibition was -16.8%.
In the case of `C[C@H](CO)N1C[C@H](C)[C@@H](CN(C)Cc2ccc(Oc3ccccc3)cc2)Oc2ccc(NS(=O)(=O)c3ccc(F)cc3)cc2CC1=O`, the inhibition was 6.63%.
The value for `C[C@H](CO)N1C[C@H](C)[C@H](CN(C)CC2CCCCC2)OCCCC[C@H](C)Oc2ccc(NC(=O)c3ccncc3)cc2C1=O` was -17.1%.
As for `Cc1noc(C)c1NC(=O)N[C@@H]1C=C[C@H](CC(=O)N2CCCCC2)O[C@H]1CO`, the inhibition is 7.13%.
Turning to `C[C@H](CO)N1C[C@H](C)[C@H](CN(C)S(=O)(=O)c2ccc(F)cc2)Oc2ncc(-c3ccc(F)cc3)cc2C1=O`, the inhibition is 24.9%.
